This passage reports growth inhibition results from PubChem BioAssay (NCI).

Molecules are shown by their SMILES. About 79,000 compounds went through this panel and 15% of them were active in at least one assay; those are over-represented in the sample as a whole. Unmarked numbers belong to inactive results. Calls of active or inactive are those of the source. Cut-off read from the data, not from the text of the source: active = growth inhibition above about 70%; inactive = the rest. Where a SMILES comes first, the peptide text is derived from it. Bridges are numbered along the chain shown (N, C = ends). Roman numbers before positions name the chains, in order. The star is where a group is joined. Cbz = O=C(OCc1ccccc1)*

The nature of this assay: NCI Yeast Anticancer Drug Screen. Data for the bub3 strain (AID 167). The settings on record: S. cerevisiae bub3 mutant strain, at 50.0 µM, hits give high values. The procedure, abridged: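 Screening used yeast with an engineered genetic alteration affecting cell cycle control. Compound-exposed cultures were compared with vehicle cultures, and reduced growth was taken as inhibition.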
As to `CCOC(=O)c1c(C)c(=O)cnc2c(C#N)cnn12`, the growth inhibition was -1.4%.

For the compound `COc1ccc(-c2c3c(n(C4OC(COC(C)=O)C(OC(C)=O)C(OC(C)=O)C4OC(C)=O)c(=S)c2C#N)CC(C)(C)CC3=O)cc1` (stereo not given), the growth inhibition was -0.05%.

Consider `O=c1[nH]c(Nc2ccc(Cl)c(C(F)(F)F)c2)nc2nc[nH]c12`, for which the growth inhibition was 8.45%.

Take `COC1OC(CO)C(OC(C)=O)C(OC(C)=O)C1OC(C)=O` (stereo not given): the growth inhibition is 12.6%.

`COc1cc2c(c(Cl)c1OC)CCN(C)CC2c1ccccc1` (stereo not given): the growth inhibition was -1.45%.

With `Clc1ccccc1CSc1cc(SCc2ccccc2Cl)nc(SCc2ccccc2Cl)n1`, the growth inhibition is -7.3%.

On to `NNc1nnnc2ccccc12`, for which the growth inhibition was -31.1%.

With `O=C(NCCCl)Oc1ccccc1`, the growth inhibition was -4.9%.

Take `CCCCn1cnc2ccc(N)cc2c1=O`: the growth inhibition was 16.2%.

As to `CCCCCCCCCCCC(=O)OCCS(=O)(=O)CCOC(=O)CCCCCCCCCCC`, the growth inhibition is 15.4%.

As to `Cc1ccc(NC(=O)C(=O)C2NC(=S)NC2=O)c([N+](=O)[O-])c1` (stereo not given), the growth inhibition was 5.6%.

Turning to `CC(C)C(NC(=O)C(CSSCC(NC(=O)OCc1ccccc1)C(=O)NC(C(=O)O)C(C)C)NC(=O)OCc1ccccc1)C(=O)O` (stereo not drawn) (I: Cbz-Cys-Val-OH / II: Cbz-Cys-Val-OH; disulfide I:1-II:1; configuration not given here), the growth inhibition was -1%.

Consider `S=C(Cl)Sc1ccc(-c2ccc(SC(=S)Cl)cc2)cc1`, for which the growth inhibition is 6.1%.

Take `NC(CSC(c1ccccc1)(c1ccccc1)c1ccc(C(=O)O)cc1)C(=O)O` (stereo not given): the growth inhibition was 2.2%.

Consider `CCCCC1(N=[N+]=[N-])C(=O)c2cccc3c2N(CCC3)C1=O` (stereo not given), for which the growth inhibition is 15.6%.

`CC1(C)OC[C@@H](O)[C@H](Br)CO1`: the growth inhibition is -32.9%.

Take `C=COC(=O)C(Cc1ccccc1)NC(=O)OCc1ccccc1` (stereo not given): the growth inhibition is -7.65%.

With `CCOC(=O)C12CC(COc3ccc([N+](=O)[O-])cc3)ON1OC(COc1ccc([N+](=O)[O-])cc1)C2` (stereo not given), the growth inhibition was -3.85%.

For the compound `CN(C)c1ccc(N=C2C=CC(=C(C#N)C#N)c3ccccc32)cc1`, the growth inhibition is -20.9%.

Regarding `O=C1CSC(c2cccnc2)N1CCN1C(=O)CSC1c1cccnc1` (stereo not given), the growth inhibition is -1.6%.

Regarding `CCOC(=O)N/C=C/C(C)=O`, the growth inhibition was -6.35%.

Turning to `CCN(CC)CCCNc1ccc2ncn3c4ccc(O)cc4c(=O)c1c23`, the growth inhibition was -27.8%.

Turning to `CC/C(C=O)=C\NC(=O)Nc1ccccc1`, the growth inhibition was -26.6%.

Turning to `O=S1(=O)CC=CC1`, the growth inhibition was 11.9%.

For `CC(C)CCCC(C)C1CCC2C3CCC4=C/C(=N/O)CCC4(C)C3CCC12C` (stereo not given), the growth inhibition is 25.2%.

`CCCC(C)(O)C(C)(C)C` (stereo not given): the growth inhibition was 28.8%.

As to `Cc1ccsc1/C=N/Nc1nncc2ccccc12`, the growth inhibition is 30.4%.

On to `COc1cc2cc3c(c(O)c2c(O)c1/C=C/C(C)C)C(=O)CC(C)(OC(C)=O)C3` (stereo not given), for which the growth inhibition is 18.8%.

As to `O=P1(O)Oc2ccc3ccccc3c2-c2c(ccc3ccccc23)O1`, the growth inhibition was 19.4%.

On to `Nc1cccc(OCC(O)CN2CCN(c3ccccc3)CC2)c1` (stereo not given), for which the growth inhibition was -1%.

Turning to `Cc1ccc(S(=O)(=O)/N=[N+](\[O-])c2ccc(N(C)C)cc2)cc1`, the growth inhibition is -7.8%.

With `CCOC(=O)N1CCN(C(=S)N/N=C(\C)c2cnccn2)CC1`, the growth inhibition was 99.5% (active).

On to `NC1C2CC3CC1CC(C2)O3` (stereo not given), for which the growth inhibition was 7.45%.

Turning to `NCCN1CCCCCc2ccccc21`, the growth inhibition was -41.1%.

As for `[C-]#[N+]N=P(c1ccccc1)(c1ccccc1)c1ccccc1`, the growth inhibition is -8.65%.

On to `C=CCc1cc(OC)c2c(c1)C(OC)CC(c1ccc(OC)c(OC)c1)O2` (stereo not given), for which the growth inhibition was -12.7%.

With `COc1ccc(N(C)S(=O)(=O)c2ccccc2)cc1`, the growth inhibition was 0.1%.

As to `Nc1cccc2c1C(=O)c1c(N)cccc1C2=O`, the growth inhibition was 99.2% (active).

In the case of `Cc1ccc(NC2=CC(=O)c3ccccc3C2=O)cc1`, the growth inhibition is 13.8%.

On to `COC(=O)C(=NNc1ccccc1[N+](=O)[O-])C(=O)OC`, for which the growth inhibition was 19.8%.
